Only some compounds are listed: those with a hit (about 0.5% of all), similar ones and a draw of the others.
Tat transport: inhibitors of E. coli Tat protein transport. hit rate 0.036% among 340,000. E. coli MC4100 TorA-mCherry Tat export, fluorescence. inhibition, % at 10 µM;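 active = mean replicate inhibition at least 50% and at least half of replicates individually reaching 50%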;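 note: exported cargo escapes ClpAP degradation while cytoplasmic cargo is degraded and loses fluorescence; 0% = median of neutral control wells and 100% = median of NaSCN control wells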
E coli growth-1: counter-screen for AddAB inhibitors: E. coli growth inhibition; AID 449728; E. coli V3065 growth, OD600 absorbance, 18 h; inhibition, % at 11.9 µM; hit rate 0.27% among 330,000;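 active = inhibition above the campaign's mean inhibition across all tested compounds plus 3 SD, cut at about 9.9% in these data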;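 note: uninfected addAB+ strain grown without phage in ampicillin broth; 0% = DMSO wells and 100% = ciprofloxacin 0.95 µg/ml wells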
AddAB inh: less growth of phage-infected E. coli with AddAB; inhibition, % at 11.9 µM; E. coli expressing H. pylori AddAB, absorbance growth; AID 435030; hit rate 0.29% among 330,000; in the data active = inhibition above about 12%;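 note: 0% = vehicle wells of infected cells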
E coli growth-2: blocks Escherichia coli growth; OD600, 23 h; stronger effect = lower value; OD600 absorbance (concentration not given with the values); hit rate 0.21% among 330,000; AID 1053175;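 active = OD600 absorbance below the run mean of sample wells minus 3.6 SD, in any replicate, cut at about 0.56 in these data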
phage Ecoli inh: E. coli growth loss with phage present; growth absorbance; hit rate 0.26% among 360,000; inhibition, % at 11.9 µM; in the data active = inhibition above about 11%
AddAB confirm: confirmation screen: growth loss of phage-infected E. coli expressing H. pylori AddAB. shares compounds with AddAB inh. E. coli V3065 expressing H. pylori AddAB, T4 phage, OD; T4 phage with gene 2 nonsense mutations. inhibition, % at 11.9 µM. hit rate 64% among 880;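 active = mean inhibition above a set limit taken from the earlier primary screen, cut at about 13% in these data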;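 note: higher means less bacterial growth since AddAB block lets phage replicate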
RecBCD counter: counter-screen: growth loss of RecBCD+ E. coli with mutant T4 phage; inhibition, % at 11.9 µM; hit rate 73% among 880; shares compounds with AddAB inh; E. coli V66 + mutant T4 phage, OD growth;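 active = mean inhibition above the mean of solvent-only control wells plus 3 SD, cut at about 4% in these data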;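 note: optical density read after an 18 h incubation at 37 °C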
bact viab count: counter-screen for AddAB inhibitors: inhibitors of bacterial viability; absorbance (AddAB counterscreen); inhibition, % at 11.9 µM; hit rate 35% among 880; shares compounds with AddAB inh; in the data active = inhibition above about 25%
The depositor's hits bear a star; x = not tested or not shown.

SMILES	Tat transport	E coli growth-1	AddAB inh	E coli growth-2	phage Ecoli inh	AddAB confirm	RecBCD counter	bact viab count
NC1CCN(c2nc3c(cc2F)c(=O)c(C(=O)O)cn3-c2ccc(F)cc2F)C1 (centres undefined)	72*	102*	101*	0.07*	101*	97*	100*	100*
O=C(NC(=S)NNC(=O)c1ccccc1O)c1ccc(F)cc1	5	16*	13*	0.72	10	15*	18*	16
c1ccc(-c2ccc(CN3CC4C(c5ccccc5)C5(c6cccnc6)CC4(C5)C3c3ccccc3)cc2)cc1 (centres undefined)	x	x	x	0.73	x	x	x	x
O=C(NCc1ccccn1)C1CC1C(NP(=O)(c1ccccc1)c1ccccc1)c1ccccc1 (centres undefined)	x	x	x	0.67	x	x	x	x
COc1cccc(/C=N\NC(=O)c2ccc(Cn3cc(Br)c([N+](=O)[O-])n3)o2)c1O	-4	9.9*	16*	x	10	31*	7.1*	20
Cc1ccc(OCC(=O)Nc2cc(C)on2)c([N+](=O)[O-])n1	1	15*	19*	0.69	6	42*	6.7*	26*
CCCC(=O)NC(c1ccc2c(c1)OCO2)c1cc(Cl)c2cccnc2c1O (centres undefined)	-5	24*	23*	0.68	x	21*	22*	23
COC(=O)c1ccc(C=Cc2c(-c3ccsc3)sc3ccccc23)cc1	x	x	x	0.7	x	x	x	x
CCCNC(=O)c1ccc2c(=O)c(O)c(-c3ccsc3)[nH]c2c1	-11	18*	18*	x	x	13*	12*	11
COc1ccc(Cc2nnc(NN)[nH]c2=O)cc1OC	12	93*	97*	0.081*	0	99*	11*	97*
CCCCC1CNCCN1CCc1cc(C(F)(F)F)cc(C(F)(F)F)c1 (centres undefined)	x	x	x	0.66	x	x	x	x
CCc1ccc(C(C(=O)NCc2ccccc2)N(C(=O)c2csnn2)C2CC2)cc1 (centres undefined)	-2	46*	99*	0.65	0	-4	0	-2
CCCc1[nH]nc2c1C1(C(=O)N(CC)c3ccccc31)C(C#N)=C(N)O2 (centres undefined)	-5	26*	17*	0.7	x	-4	-1	-4
CC(=O)NN1C(=O)c2ccccc2NC1c1cccc([N+](=O)[O-])c1 (centres undefined)	4	0	1	0.66	2	x	x	x
Cc1ccc(NC(=O)COC(=O)C2CCN(c3ccc(C(F)(F)F)cn3)CC2)cc1C	9	53*	96*	0.71	6	-4	-2	-3
O=C(N/N=C/C(Br)=C/c1ccccc1)c1ccncc1	-8	3	11	x	4	x	x	x
COc1ccc(C2C=CCN(S(=O)(=O)c3cccc4cccnc34)CC(=O)N2Cc2ccc(F)cc2)cc1 (centres undefined)	x	x	x	0.69	x	x	x	x
CC(C)C(Nc1nc(-c2ccccc2)nc2c1oc1ccccc12)C(=O)O (centres undefined)	x	x	x	0.68	x	x	x	x
O=C(NC(=S)NNC(=O)c1ccccc1O)c1cccs1	3	6	13*	0.54	9	22*	20*	13
CCN(CC)S(=O)(=O)c1cccc(NC(=O)CC2CCCC2)c1	25	1	2	0.7	1	x	x	x
CC(=O)NC(c1cc(Cl)c2cccnc2c1O)C(C)C (centres undefined)	0	-1	4	0.67	8	x	x	x
Cc1ccc(S(=O)(=O)N2C(c3cccs3)CC=C(C(=O)O)C2c2ccc(Cl)cc2)cc1 (centres undefined)	x	x	x	0.64	x	x	x	x
Cc1ccc(OCC(=O)c2c[nH]c3ccccc23)c([N+](=O)[O-])n1	7	20*	23*	0.64	7	46*	6.8*	42*
[O-][n+]1cccc2c(Br)cc(Br)c(O)c21	-7	40*	40*	0.24*	43*	38*	47*	41*
O=C(Oc1c(Cl)cc(Cl)c2cccnc12)c1cccc([N+](=O)[O-])c1	2	28*	30*	0.071*	x	62*	59*	58*
SMILES	Tat transport	E coli growth-1	AddAB inh	E coli growth-2	phage Ecoli inh	AddAB confirm	RecBCD counter	bact viab count
CCOC(=O)N1CCN(C(=O)c2cc3c(s2)-c2ccccc2OC3)CC1	3	2	0	0.7	4	x	x	x
Cc1cccc(NC(=O)c2ccccc2O)c1C	1	2	4	0.62	6	x	x	x
Cc1cc(OCCCCn2ccnc2)cc(C)c1Cl	10	-1	0	0.5*	4	x	x	x
CC(=O)Nc1ccc(C(=O)OCC(=O)Nc2c(F)cccc2F)cc1	2	74*	90*	0.72	-1	-1	0	-4
C=C1CC(OC2OC(CO)C(O)C(O)C2O)C2C(C)C(=O)OC2C2C1CC(O)C2C (centres undefined)	x	x	x	0.66	x	x	x	x
COc1ccc(C(NC(=O)C(C)C)c2ccc3cccnc3c2O)cc1 (centres undefined)	27	26*	26*	0.59	25*	26*	24*	19
c1ccc2c(c1)[nH]c1ccccc12	-3	-1	3	0.7	1	x	x	x
NC(=O)c1ccc(NC(=O)COC(=O)C=Cc2cccs2)cc1	x	x	x	0.74	x	x	x	x
Cc1cc(C(=O)NNC(=O)CCCOc2ccccc2)c(C)o1	-6	-1	-1	0.62	-1	x	x	x
COc1cccc(CNS(=O)(=O)C=Cc2ccc(OC)c(OC)c2)c1	x	x	x	0.7	x	x	x	x
O=C(Nc1nnc(C(F)(F)F)s1)c1ccc(Br)s1	-3	9	14*	0.62	4	4	6.7*	1
COc1ccc(NC(=O)NNC(=O)c2cc3ccccc3cc2O)cc1	-6	10*	12	0.68	9	x	x	x
COC(=O)c1ccc(C(NC(=O)OCc2ccccc2)C(F)=CC(C)C(=O)O)cc1 (centres undefined)	x	x	x	0.68	x	x	x	x
CCOC(=O)C1C2COc3ccccc3C2N2C(=O)N(c3ccc(Cl)cc3)C(=O)[C@]12C (some centres undefined)	x	x	x	0.67	x	x	x	x
CC(C)c1ccc(NC(=S)NC2CCCCCC2)cc1	-4	87*	98*	0.7	1	-4	1	1
CSC(=S)N/N=C/c1ccc(Br)cc1	-5	5	5	x	8	x	x	x
COc1cccc(/C=N/NC(=O)N/N=C/c2cccc(OC)c2O)c1O	-5	12*	15*	x	11	12	11*	9
COc1ccc(S(=O)(=O)NN=Cc2ccc3c(c2)OCO3)c(OC)c1	x	x	x	0.71	x	x	x	x
CN1CCN(c2ccccc2NC(=O)c2ccc([N+](=O)[O-])o2)CC1	-6	25*	27*	0.56	x	101*	11*	38*

Assay outcomes from PubChem.
